Compound activity (PubChem)
A selection: hits, their analogues and other compounds. The true share with any hit is near 12%.
FMDV antiviral – foot and mouth disease virus antiviral activity. FMDV antiviral cell-based qHTS. Potency, µM (doses to about 57.9 µM), usual class: inhibitors. hit rate 1.2% among 410,000. AID 1159524; calls by dose curve; tested in HEK293T cells; further: read-out not given here; nearly all actives have a fitted effect of over 45% in size
Shiga toxin inh – inhibitors of Shiga toxin in Vero cells; Vero cells, Shiga toxin protein synthesis inhibition reporter; inhibition, % at 38.7 µM; hit rate 9.2% among 290,000; in the data active means inhibition mostly above about 28%, no sharp cut-off; inactive means mostly below about 43%
Sm TGR block – inhibitors of Schistosoma mansoni thioredoxin glutathione reductase. AID 485364. purified TGR, DTNB reduction, TNB absorbance 405 nm. Q962Y6. hit rate 3% among 360,000. Potency, µM (series often up to 114 µM), usual class: inhibitors; active means well fitted inhibition curve with a large enough effect; further: nearly all actives have a fitted effect of over 60% in size
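First, TGR (20 nM dispensed) and NADPH were mixed with compound. Second, a 15 min room-temperature incubation followed. Third, further NADPH and then DTNB were added to start the reaction. Finally, TNB absorbance was monitored kinetically.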
Cycloheximide cs – counter-screen hit for Shiga toxin inhibitors, cycloheximide. cell reporter, cycloheximide protein synthesis inhibition counterscreen. hit rate 12% among 300,000. max response, %; in the data active means max response mostly above about 13%, no sharp cut-off; inactive means mostly below about 14%; further: read at 38.3 µM for the half of the compounds with a filed dose
Large screens that a line does not name were inactive.

O=C(O)C(=O)/C(=C\c1ccc(Cl)cc1)c1ccc2ccccc2n1	Shiga toxin inh 166, Cycloheximide cs 30
O=C(NNC(=S)NC(=O)c1ccccc1)c1cccnc1	none
COc1ccc(/C=C/C(=O)c2ccccc2)c(OC)c1	Shiga toxin inh 74.1, Cycloheximide cs 23.3
CC(=O)c1ccccc1NC(=O)COC(=O)/C(=C/c1ccccc1)n1nnnc1C	FMDV antiviral 22µM, Sm TGR block inconclusive
Cc1ccc(NC(=O)Cc2ccsc2)cc1Cl	Shiga toxin inh 55.6, Cycloheximide cs 25.1
O=C(NCCc1c[nH]c2ccccc12)c1cnc2sccn2c1=O	Shiga toxin inh 84, Cycloheximide cs 34
CCOC(=O)N1CCN(c2ncnc3c2[nH]c2ccc(F)cc23)CC1	FMDV antiviral 14.1µM
COc1ccc(C(=O)N=c2sc3c(C)ccc(OC)c3n2C)cc1OC	none
CCCCC1CCC(C(=O)N2CC(=O)Nc3ccc(Cl)cc3C2c2ccc(F)cc2)CC1 (stereo unspecified)	none (no result: Shiga toxin inh, Cycloheximide cs)
Cc1ccc(C2CC(=O)NC(SCc3ccccc3)=C2C#N)o1 (stereo unspecified)	FMDV antiviral inconclusive, Sm TGR block inconclusive
Cc1ccc2oc(-c3ccc(C)c(NC(=S)NC(=O)c4cccs4)c3)nc2c1	Shiga toxin inh 10.1, Cycloheximide cs 44.7
CCCCN(CCCC)C(=O)CN(C)S(=O)(=O)c1ccc2c(c1)c(=O)n(C)c(=O)n2C	none (no result: Shiga toxin inh, Cycloheximide cs)
Cc1cccn2c(=O)c(/C=C(\C#N)C(=O)NC3CCS(=O)(=O)C3)c(N3CCC(C(N)=O)CC3)nc12 (stereo unspecified)	none
O=C(NCCc1c[nH]c2ccccc12)c1cnccn1	Shiga toxin inh 38
CCOc1ccc(CCNC(=O)c2cnc3sc(N4CCCCC4)nn3c2=O)cc1	FMDV antiviral inconclusive (no result: Shiga toxin inh, Cycloheximide cs)
COc1ccc(Cl)cc1NC(=O)Cn1nnc2sc(-c3ccccc3)cc2c1=O	none (no result: Shiga toxin inh, Cycloheximide cs)
CCC1(c2ccc(O)cc2)NC(=O)N(C)C1=O (stereo unspecified)	none (no result: FMDV antiviral, Sm TGR block)
COCC(=O)Nc1ccc2c(c1)OCC(=O)N2Cc1ccc(C)cc1	Cycloheximide cs 12
CCC(CC)C(=O)Nc1nnc2n1CCS2	none (no result: Shiga toxin inh, Cycloheximide cs)
Cc1cc(C)cc(NC(=O)Cn2nnc(-c3ccccc3F)n2)c1	none (no result: Shiga toxin inh, Cycloheximide cs)
CN(C)S(=O)(=O)c1ccc(NC(=O)N2CCN(c3cccc(C(F)(F)F)c3)CC2)cc1	FMDV antiviral 28µM
Cc1ccccc1NC(=O)C(=O)NCC(c1ccc2c(c1)OCO2)N1CCN(c2ccccc2)CC1 (stereo unspecified)	none (no result: Shiga toxin inh, Cycloheximide cs)
CC1=CC(c2ccccc2)=Nc2ccc(C)cc2N1	Shiga toxin inh 43, Cycloheximide cs 57
O=c1c2cccnc2n(Cc2ccc(Cl)cc2)c(=O)n1Cc1ccc(F)cc1	none (no result: Shiga toxin inh, Cycloheximide cs)
COc1cccc(CNC(=O)CN(C)S(=O)(=O)c2ccc(Br)s2)c1	Shiga toxin inh 76, Cycloheximide cs 22
COc1ccc(CCNC(=O)c2cc3n(n2)CCCN(Cc2ccc(C)cc2)C3=O)cc1OC	FMDV antiviral inconclusive (no result: Shiga toxin inh, Cycloheximide cs)
COc1ccc(CN(Cc2ccco2)c2cnc(S(C)(=O)=O)nc2C(=O)Nc2ccc(F)cc2)cc1	none (no result: Shiga toxin inh, Cycloheximide cs)
COc1ccc(Cl)cc1NC(=O)CN1C(=O)CSc2ccc(S(=O)(=O)N3CCCC3)cc21	none (no result: Shiga toxin inh, Cycloheximide cs)
O=C(CNCc1cccs1)NC12CC3CC(CC(C3)C1)C2	Cycloheximide cs 14
S=C(NCCCn1ccnc1)Nc1ccc(Cl)cc1Cl	Sm TGR block 32µM
COC(=O)c1ccc(NC(=O)Nc2ccc(F)cc2)cc1	Shiga toxin inh 107, Cycloheximide cs 26
O=[N+]([O-])c1c(NCCCO)cc(Sc2ccc(Cl)cc2)c2nonc12	FMDV antiviral 25.1µM, Sm TGR block 5.62µM
C/C(=N\Nc1cccc([N+](=O)[O-])c1)c1cc(F)ccc1O	Shiga toxin inh 109.0, Cycloheximide cs 46.9
CCC(CC)c1nnc(NC(=O)c2ccc3c(c2)OCO3)s1	Shiga toxin inh 62, Cycloheximide cs 19
CC(C)(C)CC(=O)NCC(c1ccc2c(c1)OCO2)N1CCN(c2ccccc2)CC1 (stereo unspecified)	none (no result: Shiga toxin inh, Cycloheximide cs)
CC1=CC(=NOC(=O)c2cccc([N+](=O)[O-])c2)C=C(C)C1=O	Sm TGR block 2.8µM, Cycloheximide cs 23
CCOC(=O)c1[nH]c2ccccc2c1NC(=O)c1cc(OC)cc(OC)c1	none (no result: Shiga toxin inh, Cycloheximide cs)
FC(F)(F)c1nc2nc(Cl)c(Cl)nc2[nH]1	none (no result: Shiga toxin inh, Sm TGR block, Cycloheximide cs)
CCOC(=O)N/N=C\C=C\c1ccco1	Sm TGR block 22µM
COc1ccc(CNC(=O)CN(Cc2ccccc2)S(=O)(=O)c2ccc(Cl)cc2)cc1	FMDV antiviral inconclusive
CCCCn1nnnc1C(CCc1ccccc1)N1CCC(n2c(=O)[nH]c3ccccc32)CC1 (stereo unspecified)	FMDV antiviral 20µM (no result: Shiga toxin inh, Sm TGR block, Cycloheximide cs)
O=C(NC(=S)NCc1cccnc1)c1ccccc1	none
CCCN(CCC)CCCNC(=O)c1cc2c(=O)n(C)c3ccccc3c2n1C	Sm TGR block inconclusive
O=C(NCCN1CCCCC1)c1ccc(Cn2c(SCc3ccccc3)nc3cccnc32)cc1	none (no result: Shiga toxin inh, Cycloheximide cs)
Cc1ccc(-c2cc(C(=O)NCc3ccco3)c3ccccc3n2)s1	Sm TGR block 28µM, Cycloheximide cs 9.3
Cc1ccc(NC(=O)/C=C/c2ccc(Cl)cc2)nc1	Shiga toxin inh 50.4, Cycloheximide cs 22.4 (no result: Sm TGR block)
